These results are taken from PubChem BioAssay (EPA / NIEHS).

Active and inactive are the calls of the source. The calls were made as follows: active = hit-call score of the fitted dose curve at least 0.9, where 1 is the maximum; inactive = score below 0.9.

Sequence of Aryl hydrocarbon receptor (Homo sapiens) (P35869 whole entry, looked up): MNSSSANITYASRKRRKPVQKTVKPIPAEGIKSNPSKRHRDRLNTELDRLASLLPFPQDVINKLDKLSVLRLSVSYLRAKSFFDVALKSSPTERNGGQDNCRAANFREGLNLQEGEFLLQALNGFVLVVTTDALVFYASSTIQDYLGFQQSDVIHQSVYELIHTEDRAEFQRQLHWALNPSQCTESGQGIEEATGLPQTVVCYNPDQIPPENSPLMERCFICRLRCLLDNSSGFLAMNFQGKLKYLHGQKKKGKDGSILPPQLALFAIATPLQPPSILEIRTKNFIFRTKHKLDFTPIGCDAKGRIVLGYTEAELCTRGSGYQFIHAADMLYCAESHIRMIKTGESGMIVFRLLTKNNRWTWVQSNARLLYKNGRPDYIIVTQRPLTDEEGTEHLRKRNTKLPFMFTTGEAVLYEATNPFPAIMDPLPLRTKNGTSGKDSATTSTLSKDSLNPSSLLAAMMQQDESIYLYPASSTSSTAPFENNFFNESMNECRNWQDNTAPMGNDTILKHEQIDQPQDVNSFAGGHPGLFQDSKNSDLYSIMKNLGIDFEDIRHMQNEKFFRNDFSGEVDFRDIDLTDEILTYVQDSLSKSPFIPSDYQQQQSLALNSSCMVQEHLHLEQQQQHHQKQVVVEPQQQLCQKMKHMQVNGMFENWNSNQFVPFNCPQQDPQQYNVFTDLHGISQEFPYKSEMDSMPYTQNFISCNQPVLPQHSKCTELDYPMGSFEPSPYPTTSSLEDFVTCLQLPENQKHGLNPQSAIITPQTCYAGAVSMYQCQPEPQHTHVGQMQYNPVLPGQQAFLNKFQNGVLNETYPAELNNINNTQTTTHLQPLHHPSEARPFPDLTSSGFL

This test has as its target Aryl hydrocarbon receptor (Homo sapiens) (UniProt P35869). As to the kind of experiment: ATG_Ahr_CIS: Attagene CIS-FACTORIAL HepG2 Assay for human Aryl Hydrocarbon Receptor (Ahr) (AID 2282930). The note with it: HepG2 AhR cis-factorial reporter transcription; actives raise or lower the signal. In outline:
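Read-out: reporter mRNA quantified by RT-PCR with fluorescent primer extension and capillary electrophoresis. Human HepG2 liver cells carried transfected cis-promoter reporter units and were exposed to chemical for 24 h; gain or loss fitted relative to DMSO.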
For the compound `COCCOCCOCCOCCOC`, the call was inactive. The same measure, in the same setting: then `N=c1ccn2c(n1)O[C@H]1[C@H](O)[C@@H](CO)O[C@H]12`, with “inactive”. Same read-out and setting: then `O=C1CCCCCCCCCCC(=O)OCCO1`, with “inactive”; and `CCCCC/C=C\C/C=C\CCCCCCCC(=O)OC`, with “inactive”. One may read the AC50 as the concentration at which the activity in the assay is half-maximal. Turning to `O=C(Oc1ccccc1)c1ccc2ccccc2c1O`, the AC50 is 17 µM (active). As to `O=CC1CC1`, the AC50 is 0.119 µM (active). Consider `CCOC(=O)Cc1cccc2ccccc12`, for which the call was inactive. On the same count and under the same terms, then `COC(=O)c1sccc1S(N)(=O)=O`, with “inactive”; and `CC1(C)S[C@@H]2[C@H](NC(=O)COc3ccccc3)C(=O)N2[C@H]1C(=O)O`, with “inactive”; and `[Cl][In]([Cl])[Cl]`, with “inactive”. In the case of `CCCCCCOC(=O)C(C)CC` (stereo not drawn), the compound was classed as inactive.

Take `CCO[Si](CCCN=C=O)(OCC)OCC`: the outcome was inactive. The same measure, in the same setting: in the case of `CCCCCCCCCCCCCCCCCC#N` it was “inactive”; in that of `[Cl][Nd]([Cl])[Cl]`, “inactive”.

As to `O=Nc1ccc(O)cc1`, the outcome was inactive. Same read-out and setting: then `Cc1ccc(C2OC[C@@H]3OC(c4ccc(C)cc4)O[C@H]([C@H](O)CO)[C@@H]3O2)cc1` (stereo partly drawn), with “inactive”. With `CCCOC(=O)CCCCC(=O)OCCC`, the result was inactive. Same read-out and setting: then `O=C1C=CC(=O)O1`, with “inactive”. With `O=S1(=O)OC(c2ccc(O)cc2)(c2ccc(O)cc2)c2ccccc21`, the AC50 is 34.9 µM (active). Still for that read-out and setting: then `O=C(Cl)c1cc(C(=O)Cl)cc(C(=O)Cl)c1`, with 77.5 µM (active). As for `O=C(O)CC(C(=O)O)C(CC(=O)O)C(=O)O` (stereo not drawn), the call was inactive.

For the compound `[Cl][Bi]([Cl])([c]1ccccc1)([c]1ccccc1)[c]1ccccc1`, the outcome was inactive. Turning to `COC(=O)/C=C\C(=O)O`, the call was inactive.

For the compound `CC(=O)c1ccc2c(c1)CCCC2`, the call was inactive. On to `OCCN(CCO)c1ccccc1`, for which the AC50 was 13.7 µM (active). As to `c1ccc2c(c1)ccc1cc3c(ccc4ccccc43)cc12`, the AC50 is 0.0244 µM (active).

Take `NCCCN1CCN(CCCN)CC1`: the outcome was inactive. On to `COc1cc(NC(=O)CC(C)=O)c(OC)cc1Cl`, for which the AC50 is 40.1 µM (active). Take `O=c1[nH]nc(-c2ccc([N+](=O)[O-])o2)o1`: the result was inactive. In the case of `CC(=O)C=CC1C(C)=CCC(C)C1(C)C` (stereo not drawn), the call was inactive. As to `CCCCCCCC[N+](C)(CCCCCCCC)CCCCCCCC`, the compound was classed as inactive.

Consider `CCCCCCCC/C=C\CCCCCCCC(=O)O`, for which the call was inactive. For `Oc1ccc(Cl)cc1Cc1cc(Cl)ccc1O`, the compound was classed as inactive. On the same count and under the same terms, then `COCCCOCCCOC`, with “inactive”; and `CCCCCCCC(C)=O`, with “inactive”. Still for that read-out and setting: in the case of `C1=CCCC1` it was “inactive”. As to `CCCCCCCCc1ccc(Nc2ccc(CCCCCCCC)cc2)cc1`, the outcome was inactive. Take `NC(=O)N=NC(N)=O`: the call was inactive.
